Screens (PubChem BioAssay)
D2 PAM-1: Beta-Arrestin HTS for Positive Allosteric Modulators of the Human D2 Dopamine Receptor: Potentiators; 360,000 compounds, 0.23% hits; DiscoveRx D2 beta-arrestin cells, luminescence, 90 min; 100% = 57 uM dopamine signal; AID 624464, 2012; D(2) dopamine receptor (Homo sapiens), P14416; potentiation, % (no concentration beside the values); in the data active = potentiation above about 50%; inconclusive = mostly about 30% to 49%
Target sequence (P14416 whole entry, looked up): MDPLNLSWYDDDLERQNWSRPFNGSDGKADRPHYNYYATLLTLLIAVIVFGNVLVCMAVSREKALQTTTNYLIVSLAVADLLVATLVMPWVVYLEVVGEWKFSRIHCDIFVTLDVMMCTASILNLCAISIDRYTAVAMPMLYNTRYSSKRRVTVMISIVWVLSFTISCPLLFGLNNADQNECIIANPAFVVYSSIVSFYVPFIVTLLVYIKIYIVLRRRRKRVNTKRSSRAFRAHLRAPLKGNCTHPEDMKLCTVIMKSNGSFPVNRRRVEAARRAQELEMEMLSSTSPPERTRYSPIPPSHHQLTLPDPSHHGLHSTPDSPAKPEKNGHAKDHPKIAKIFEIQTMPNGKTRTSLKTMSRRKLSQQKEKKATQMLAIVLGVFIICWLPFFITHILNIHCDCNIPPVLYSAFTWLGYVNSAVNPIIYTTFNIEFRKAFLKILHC
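PathHunter beta-arrestin assay in DiscoveRx D2 cells. Compounds were added with an EC20 of dopamine (50 nM final) for 90 min at 37 deg C. Luminescence was read 1 h after detection reagent, with 57 uM dopamine as the EC100 control.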
D2 ag-1: HTS Assay for Allosteric Agonists of the Human D2 Dopamine Receptor: Primary Screen for Agonists | D(2) dopamine receptor (Homo sapiens), P14416 | HEK293 T-REx D2 cells, calcium flux agonist mode | AID 485358, 2010 | activation, % at 2 µM | 340,000 compounds, 0.53% hits;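 active = activation over 3 SD above normal in the single-dose calcium agonist read, cut at about 30% in these data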; note: 0% is about no effect
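Tetracycline-induced HEK293 Trex cells with D2 receptor force-coupled to calcium signaling, plated overnight at 30 C and loaded with no-wash calcium dye. Calcium flux read kinetically for 180 s after compound addition; responses flag agonists.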
D2 antag: HTS Assay for Allosteric Antagonists of the Human D2 Dopamine Receptor: Primary Screen for Antagonists. D(2) dopamine receptor (Homo sapiens), P14416. HEK293 TREx D2 cells, calcium flux, dopamine EC80. inhibition, % at 10 µM. 340,000 compounds, 2% hits; in the data active = inhibition above about 30%; inactive = below that, where a call was filed; note: 0% is about no effect
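Measurement of antagonist activity uses fluorescent calcium dye in inducible HEK293 T-REx D2 cells: 10 s baseline, compound addition with 180 s read, EC80 dopamine addition with a further 180 s read.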
D2 ag-2: Beta-Arrestin HTS for Positive Allosteric Modulators of the Human D2 Dopamine Receptor: Agonists | D(2) dopamine receptor (Homo sapiens), P14416 | DiscoveRx PathHunter D2 beta-arrestin, luminescence, 90 min; 100% = 57 uM dopamine signal | activation, % (concentration not given with the values) | 360,000 compounds, 0.084% hits; in the data active = activation above about 40%; inconclusive = between about 15% and that limit
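DiscoveRx PathHunter D2 beta-arrestin cells (2,100/well) attached overnight, then compound-stimulated 90 min at 37 C in HBSS/10 mM HEPES/0.1% Tween-20 buffer; beta-galactosidase complementation read by luminescence after 1 h at ambient temperature. Dopamine 57 uM final (EC100) as control.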
D2 PAM-2: HTS Assay for Positive Allosteric Modulators of the Human D2 Dopamine Receptor: Primary Screen for Potentiators. HEK293 T-REx D2, calcium flux, EC20 dopamine potentiation. AID 485347, 2010. D(2) dopamine receptor (Homo sapiens), P14416. 340,000 compounds, 0.34% hits. potentiation, % at 10 µM;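 active = potentiation over 3 SD above the plate norm, cut at about 30% in these data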; note: 0% is about no effect
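Tetracycline-induced HEK293 T-REx cells force-coupled to calcium signalling expressed D2; compounds were pin-added after a 10 s baseline, read kinetically 180 s, then an EC20 dopamine challenge followed with a further 180 s calcium read.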
* = called active by the depositor; ? = inconclusive; . = no result shown; ! = not active in a repeat. A selection: hits, their analogues and other compounds. The true share with any hit is near 2.4%.

SMILES	D2 PAM-1	D2 ag-1	D2 antag	D2 ag-2	D2 PAM-2
Cc1ccc(S(=O)(=O)N(C)c2ccc(OCC(=O)Nc3nnc(C4CC4)s3)cc2)cc1	-0.2	1.1	1.6	-0.1	4.8
CCCCn1c(=O)c(C(=O)OCC)c(O)c2ccccc21	12.5	1.3	38.4*	-0.4	7.7
O=C(Nc1ccc2c(c1)N(C1CCCC1)C(=O)c1ccccc1S2)c1cccc(F)c1	.	-0.5	.	.	-9.5
Cc1cc(Cl)ccc1OCC(=O)N1CCC(c2nc3ccccc3o2)CC1	.	0.1	.	.	12.7
COc1cc(/C=N/NC(=O)C(=O)NCc2cccnc2)ccc1O	-16.4	-1.3	5.9	-4.2	-20.1
CCC(C)c1ccccc1OCCCCN1CCCC1 (stereo unspecified)	-32.5	-0.3	64.7*	-0.2	-22.6
COc1ccc(C)cc1NC(=O)NC1CCCCCCC1	-31.7	0.1	32.0*	-2.1	-17.1
Fc1ccccc1/C=N/n1cc(-c2ccccc2)[nH]c1=S	-21.2	0.1	37.8*	-7.1	4.7
O=C1c2ccccc2C(=O)N1CCc1nc(-c2ccccn2)no1	-16.2	.	.	1.1	1.5
Cc1cc(OCC(=O)O/N=C(\N)Cc2cccs2)ccc1Br	-2.1	-0.2	48.7*	2.4	2.4
O=C(Cc1ccccc1)N(Cc1cccnc1)c1nc2ccc(F)cc2s1	.	2.1	.	.	-6.4
Cc1cc(C(=O)CSc2nc3ccccc3c(=O)[nH]2)c(C)n1C	-7.7	-0.3	-10.0	-1.2	38.6*
O=C(NCCN1CCOCC1)C12CC3CC(C1)CC(c1ccccc1)(C3)C2	-9.9	-0.5	38.4*	0.5	0.6
Cc1ccccc1NC(=O)C1CCN(S(=O)(=O)c2cccc3nonc23)CC1	0.3	-2.3	4.6	-3.5	44.0*!
O=C(c1ccsc1)N1CCCC(N2CCN(c3ccccc3F)CC2)C1 (stereo unspecified)	-30.5	11.8	0.3	1.2	-10.9
CCN(CC)S(=O)(=O)c1cc(NC(=O)C(C)N2CCN(Cc3ccc4c(c3)OCO4)CC2)ccc1C (stereo unspecified)	-53.2	-0.7	84.3*	-4.8	-25.8
COc1ccc(-c2cc3ccccc3n2CC(O)CNCCO)cc1 (stereo unspecified)	-17.2	.	.	-2.2	.
CCOc1ccc(NC(=O)CCC(=O)NNC(=O)COc2ccccc2C)cc1	0.4	-1.0	36.3*	-5.2	-3.6
CCOC(=O)Cn1nc(N2CCN(c3ccc(F)cc3)CC2)ccc1=O	.	0.0	.	.	11.7
COc1ccc(OC)c(-c2cc(C(=O)NCc3ccc(Cl)cc3)no2)c1	-19.1	1.2	62.0*	-2.6	-12.8
Cc1ccc(OCC(=O)O/N=C(\N)Cc2cccs2)cc1C	-4.3	.	.	-1.5	.
CCOc1cc2c(cc1/C=C/c1noc(C)c1[N+](=O)[O-])OC(C)C2 (stereo unspecified)	-5.9	64.4*	13.7	-5.8	3.1
CCC(Sc1nc2c(sc3ccccc32)c(=O)n1CCc1ccc(OC)c(OC)c1)C(=O)N(CC)CC (stereo unspecified)	.	0.3	.	.	-9.2
CCC(=O)N1CCc2cc(S(=O)(=O)CCC(=O)NCCc3ccc(S(N)(=O)=O)cc3)ccc21	-6.5	0.4	32.4*	-1.5	-6.0
CC(C)CCC(CCN1CCOCC1)c1ccc2c(c1)OCO2 (stereo unspecified)	-14.0	0.1	30.9*	-0.4	2.5
Cc1cc2ccccc2c(=O)n1CC(=O)NCC(=O)N1CCN(c2ccccc2)CC1	-6.7	1.5	64.0*	-3.7	-0.1
O=C(/C=C/Nc1ccc(F)cc1)c1ccc(Oc2ncccn2)cc1	-8.0	-0.1	34.5*	-3.0	1.7
CCNC(=S)N(CCc1c(C)[nH]c2ccc(C)cc12)Cc1cc(OC)c(OC)c(OC)c1	-8.5	0.9	-14.4	-5.3	7.0
CC1CN(C(=O)CCC(=O)NCc2ccc(F)cc2)c2ccccc2S1 (stereo unspecified)	-0.7	0.5	-10.1	-2.2	-2.6
